Hits are enriched below; roughly 4.7% of the tested compounds scored in any of these assays.
LMP1 NFkB inh: EBV LMP1-driven NF-kappaB luciferase reporter inhibitors, primary screen, cell-based, luminescence, single point. LMP1-induced NF-kappaB luciferase reporter cells. 350,000 tested, 0.69% active. inhibition, % at 12.5 µM; in the data active means inhibition above about 41%; inconclusive means no clear call, values can overlap the other calls;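 further: 0% = neutral control wells and 100% = reference inhibitor control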
HSP90 refold inh: HSP90 inhibitors, primary screen, cell lysate, luminescence | Heat shock protein HSP 90 (rabbit reticulocyte lysate; luciferase refolding) | 290,000 tested, 0.91% active | Rabbit reticulocyte lysate, luciferase refolding luminescence, 3 h | inhibition, % at 5.6 µM;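 active means inhibition above the screen-wide mean plus 3 SD, computed separately per campaign, cut at about 16% in these data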;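 further: 0% = DMSO wells and 100% = 60 µM geldanamycin wells; inhibitors lower the luminescence because luciferase stays unfolded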
TROY signal inh: inhibitors of TROY-driven NF-kB signaling, primary screen, Q293 LMP1-TROYcd cells, NF-kB luciferase, uHTS; AID 1347056, 2019; 360,000 tested, 0.98% active; Q293 LMP1-TROYcd NF-kB luciferase reporter, 4 h; inhibition, % at 10 µM;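 active means compounds whose plate-normalised and pattern-corrected inhibition of the luciferase reporter signal at the single screening dose is 50% or more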
TWEAK-Fn14 inh: inhibitors of TWEAK-Fn14 signaling, primary screen, luciferase reporter cells, uHTS | TWEAK-stimulated Fn14 reporter cells, luciferase luminescence, 8 h | inhibition, % at 10 µM | 360,000 tested, 2% active | AID 1159606, 2016; in the data active means inhibition above about 50%
HSF1 activator: HSF-1 activators, primary screen, NIH3T3-HGL cells, MG132 stress, luminescence, single point; NIH3T3-HGL HSF-1 luciferase reporter, 8 h; 100% = twice DMSO control signal; activation, % at 9 µM; 300,000 tested, 1.7% active; AID 504408, 2011;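 active means mean replicate activation of at least 50% with a set share of replicates each reaching 50%; inconclusive means only one of those two conditions met; inactive means mean below 50% and too few replicates reaching it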;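 further: 0% = median of the neutral control wells and 100% = twice that signal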
HSF1 inh: HSF1 inhibitors in luciferase reporter cells, primary screen, cell-based, NIH3T3, luminescence | NIH3T3-HGL HSE-luciferase, MG132-induced, luminescence 8 h; hits give low values | activity change, negative = inhibition, % at 7.5 µM (by protocol) | 300,000 tested, 0.77% active;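 active means more than half of replicate wells show activity change below -50%, luminescence cut by over half; inconclusive means some wells, but at most half, below -50%; inactive means no replicate well below -50%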;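 further: luciferase reports HSF-1 transcriptional activity via heat shock element; 0% = median of DMSO wells and -100% = zero luminescence signal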
Starred values were filed as active, the others as inactive; ? = inconclusive; . = no result shown.

SMILES | LMP1 NFkB inh | HSP90 refold inh | TROY signal inh | TWEAK-Fn14 inh | HSF1 activator | HSF1 inh
O=C(NNC(=S)Nc1cccc(C(F)(F)F)c1)c1ccccc1Cl | 1 | -6 | -20 | -2 | -3 | 3
C[C@@H]1CN([C@@H](C)CO)C(=O)c2cc(Br)cnc2O[C@H]1CN(C)C(=O)Cc1ccccn1 | -7 | . | 1 | -6 | . | .
Cc1ccccc1N(Cc1cc(=O)[nH]c2ccccc12)C(=O)CCl | 8 | 0 | -5 | 70* | -9 | -13
CC1(c2nnnn2Cc2ccccc2)CCC(=O)N1Cc1ccc(F)cc1 (stereo not given) | . | . | -9 | 5 | . | .
CC(=O)c1sc(NC(=O)c2ccc(C)c(C)c2)nc1C | -28 | 9 | -43 | 1 | 53* | 29
CCN(CC)CCCN1C(=O)c2oc3ccccc3c(=O)c2C1c1cccc(OC)c1OC (stereo not given) | -3 | -1 | -8 | -19 | 67* | 31
COc1cccc(-c2nc(=S)c3c(n2Cc2ccco2)CCCC3)c1 | -2 | 1 | 33 | 43 | 124* | 114
CC(C)=CCc1c(O)ccc2c1OC(c1ccc(O)c(O)c1)CC2=O (stereo not given) | -8 | 1 | 42 | 75* | 33 | 22
Cc1ccc(NC(=O)c2ccccc2OCC(=O)Nc2ccccc2F)cc1S(=O)(=O)N(C)C | -10 | . | -20 | 7 | . | .
CC1(C(=O)NS(=O)(=O)c2ccc(Cl)cc2)CCN1C(=O)c1cccc(F)c1 (stereo not given) | . | . | 2 | -7 | . | .
COc1ccc2c(c1)c(CC(=O)Nc1cc(C)ccc1C)c(C)n2C(=O)c1ccc(Cl)cc1 | 9 | -2 | 3 | 2 | 15 | 7
Cn1nc([N+](=O)[O-])c(C(C#N)c2ccccn2)c(Cl)c1=O (stereo not given) | -1 | -4 | -7 | -10 | 35 | 25
O=C1C=C(c2ccccc2)CC(/C=C/c2ccccc2)C1 (stereo not given) | -6 | -3 | -14 | 0 | 98* | 70
CCCC(=O)C1=C(O)C(C(=O)OC)C(C)(C)CC1=Nc1ccncc1 (stereo not given) | 77* | 0 | -2 | -3 | 6 | 4
Cc1ccccc1NC(=O)Nc1nc(C(N)c2ccccc2)cs1 (stereo not given) | . | . | -9 | -6 | . | .
Cc1ccc(NC(=O)CN(C)C(=O)Cn2ncc(Cl)c(Cl)c2=O)cc1 | 88* | 0 | 31 | 96* | 52* | 29
Cc1cc(C(F)(F)F)nn1CC(=O)N1CCCCC1C (stereo not given) | -1 | 0 | . | 83* | -7 | 3
COc1cccc(C(O)c2nc(-c3ccc(OC)nc3)cs2)c1 (stereo not given) | . | . | 4 | 5 | . | .
O=C(NCCN1CCC(n2c(=O)[nH]c3ccccc32)CC1)c1ccc(Cl)c(Cl)c1 | . | . | 7 | -7 | . | .
Cc1cc(NC(=O)Cn2cnc3sc(C)c(-c4ccccc4)c3c2=O)no1 | 0 | 1 | 15 | -3 | 185* | 120
O=C(c1c[nH]c2ccccc12)C(O)C(c1ccccc1)N1CCOCC1 (stereo not given) | 2 | -3 | -9 | -8 | -9 | -6
O=C1O[C@@H](c2ccccc2)C[C@@H](O)C(=O)CCCCc2ccccc21 | . | . | 0 | 10 | . | .
COc1cccc(/C=C2/SC(=S)N(CCC(=O)N3CCOCC3)C2=O)c1 | -2 | -4 | -33 | -5 | 1 | 4
COc1ccccc1/C=C1/SC(=S)N(C(C)C(=O)NC2C=CS(=O)(=O)C2)C1=O (stereo not given) | 6 | 6 | 6 | -18 | 64* | 10
c1ccc2c(c1)c1ccccc1n2CN1CCOCC1 | 4 | 3 | . | 75* | -7 | -3
CC(=O)Nc1cccc(NC(=O)CSc2ncc(C(=O)Nc3ccc(F)cc3)c(=O)n2C)c1 | -8 | . | 13 | 11 | -15 | 4
Cc1ccccc1N=Nc1c(C)[nH]n(C(N)=S)c1=O | 6 | 2 | -55 | -26 | -5 | 13
Cc1nnc(SCC(=O)NC23CC4CC(CC(C4)C2)C3)n(N)c1=O | 5 | -3 | 85* | 97* | 11 | -3
CCOc1ccc(/C=N/NC(=O)C(O)c2ccccc2)c(O)c1 (stereo not given) | 33 | -6 | -17 | -22 | -86 | -82*
COc1ccc(CC(=O)Nc2nc(-c3ccccc3)c(C(C)=O)s2)cc1OC | 5 | 2 | 21 | 57* | 7 | 1
